The source of these data is PubChem BioAssay (NCI).

About 83,000 compounds went through this panel and 20% of them were active in at least one assay; those are over-represented in the sample as a whole.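 Method: cells in 96-well plates; compound added at one concentration; 48 h incubation; percent growth measured; values under 10 scored active.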 Values without a mark were called inactive. Calls of active or inactive are those of the source.

Assay in all cases: NCI-60 one-dose screen, 48 h (100 = growth as untreated, 0 = no growth, -100 = all killed)
For assay [1], the system named is HCT-15 colon. To be noted: 10 µM unless noted.
Assay [2] relates to HT29 colon. The conditions noted are these: 10 µM unless noted.
The subject of assay [3] is SNB-75 CNS. To be noted: 10 µM unless noted.
Assay [4] has as its system SNB-19 CNS. The conditions noted are these: 10 µM unless noted.
Assay [5] concerns U251 CNS. To be noted: 10 µM unless noted.
Assay [6] relates to PC-3 prostate. To be noted: 10 µM unless noted.
Assay [7] concerns UACC-62 melanoma. To be noted: 10 µM unless noted.
Assay [8] concerns LOX IMVI melanoma. The conditions noted are these: 10 µM unless noted.
Assay [9] concerns SK-MEL-28 melanoma. To be noted: 10 µM unless noted.
The subject of assay [10] is SK-MEL-2 melanoma. To be noted: 10 µM unless noted.
Assay [11] has as its system SN12C renal. To be noted: 10 µM unless noted.
Assay [12] relates to UO-31 renal. The conditions noted are these: 10 µM unless noted.
For assay [13], the system named is TK-10 renal. To be noted: 10 µM unless noted.
In assay [14] the test system is ACHN renal. The conditions noted are these: 10 µM unless noted.
For assay [15], the system named is CAKI-1 renal. To be noted: 10 µM unless noted.
For assay [16], the system named is CCRF-CEM leukemia. The conditions noted are these: 10 µM.
Assay [17] concerns MOLT-4 leukemia. The conditions noted are these: 10 µM unless noted.
Assay [18] deals with EKVX NSCLC. To be noted: 10 µM.
For assay [19], the system named is A498 renal. The conditions noted are these: 10 µM unless noted.
Assay [20] has as its system SK-MEL-5 melanoma. To be noted: 10 µM unless noted.

Regarding `CCCCCCN(CCCCCC)CCC(=O)Nc1ccc(S(=O)(=O)c2ccc(NC(=O)CCN(CCCCCC)CCCCCC)cc2)cc1`, the growth in [1] was 72.9%; in assay [2] it was 29.9%; in [3], 71.3%; in assay [4], 88%; in assay [5], 88.4%; in assay [6], 76.6%. Moreover, the growth was 91.3% in assay [7]; 76.5% in assay [8]; 91.9% in [9]; 122% in assay [10]; 81.4% in [11]; 52.3% in assay [12]. Besides, the growth in [13] was 109%; in assay [14], 88.3%; in assay [15] it was 86.6%; in assay [16], 51.3%; in assay [17] it was 59.1%.
In the case of `Cc1c(Cc2ccccc2)c(=O)oc2c(C)c(OCC(=O)n3nc(C#N)cc3N)ccc12`, the growth in [1] is 103%; in assay [2], 95.6%; in [3] it was 81%; in assay [4] it was 98.9%; in assay [5], 106%; in assay [6], 89%. Also, the growth is 99.1% in assay [7]; 96.7% in [8]; 106% in assay [9]; 98.9% in assay [10]; 97.7% in [18]; 75.6% in assay [12]. Besides, the growth in assay [13] is 123%; in assay [14], 93.6%; in [19], 126%; in assay [16], 99.6%; in assay [17], 98.5%.
In the case of `O=C(NCCO)C(F)(F)F`, the growth was 96.9% in [1]; 104% in assay [2]; 101% in assay [3]; 94.6% in assay [4]; 97.1% in assay [5]; 103% in assay [6]. Moreover, the growth in [7] was 102%; in assay [8], 103%; in assay [9], 111%; in assay [10], 105%; in assay [12], 94.2%; in assay [14] it was 101%. The growth in assay [15] was 95.9%; in assay [19], 107%; in assay [17], 99.3%.
Take `O=c1c(N=Nc2nccs2)c(-c2ccccc2)[nH]n1-c1nc(-c2ccccc2)cs1`: the growth in [1] was 19.5%; in assay [2], 32.2%; in [3], 61%; in assay [4], 24.4%; in assay [6], 32.8%; in assay [20], 15.2%. The growth in assay [7] is 12.3%; in assay [8], 44.3%; in assay [9] it was 47.1%; in [10], 22.8%; in assay [18] it was 53.1%; in assay [11], 35%. Moreover, the growth in assay [12] was 36.4%; in assay [13], 45.6%; in assay [14] it was 35.4%; in assay [15], 35.6%; in assay [19], 28.6%; in assay [16] it was 25.5%. Further, in assay [17], the growth was 30.3%.
As to `COc1cc2ncnc(-n3ncc4cc(NC(=O)Nc5ccc(Cl)c(C)c5)ccc43)c2cc1OC`, the growth in [1] is 103%; in [2] it was 73.6%; in assay [3] it was 82.7%; in assay [4], 109%; in assay [6], 65.6%; in assay [20] it was 88%. The growth was 88.9% in assay [7]; 98% in assay [8]; 80.5% in [9]; 92.5% in assay [10]; 97.7% in [18]; 98.8% in [11]. Besides, the growth in assay [12] was 100%; in [13], 95.9%; in assay [14] it was 103%; in assay [15], 92.7%; in [19], 101%; in [16], 102%. Moreover, the growth in assay [17] is 84%.
Regarding `COc1ccc(/C=N/c2cc(C(C)(C)C)nn2-c2ccccc2)cc1`, the growth is 86.8% in assay [1]; 99.9% in [2]; 114% in assay [3]; 94.6% in assay [4]; 97.9% in [5]; 98% in assay [20]. Also, the growth in [7] was 86.7%; in [8], 99.8%; in [9], 111%; in [10], 124%; in assay [18] it was 104%; in assay [11] it was 102%. In addition, the growth in assay [12] is 94.5%; in assay [13] it was 117%; in [14] it was 95.7%; in [19] it was 103%; in [17] it was 96%.
Turning to `COc1cc2ncnc(-n3ncc4cc(NC(=O)Nc5ccccc5)ccc43)c2cc1OC`, the growth in assay [1] was 21%; in assay [2], 29.1%; in assay [3], -12.4% (active); in [4], 44.7%; in assay [6], -18.4% (active); in [20], 40.2%. Also, the growth in [7] was 23.9%; in assay [8], 1.66% (active); in assay [9], -15.1% (active); in assay [10] it was -4.23% (active); in assay [18], -1.75% (active); in assay [11], 3.79% (active). In addition, the growth is -44.4% (active) in assay [12]; -41.1% (active) in [13]; 17.1% in assay [14]; 16.1% in assay [15]; -33.4% (active) in assay [19]; 22.9% in [16]. In assay [17], the growth is 3.89% (active).
As for `CCn1cnc(C[C@H](NC(=O)[C@@H](NC(=O)Nc2cc(C(F)(F)F)cc(C(F)(F)F)c2)C(C)C)C(=O)OC)c1`, the growth in assay [1] is -78.6% [100 µM] (active); in [2] it was -81% [100 µM] (active); in assay [3], -100% [100 µM] (active); in [4], -90.8% [100 µM] (active); in assay [5], -94.3% [100 µM] (active); in [6], -91.8% [100 µM] (active). Further, the growth in [7] is -94.6% [100 µM] (active); in assay [8], -86% [100 µM] (active); in assay [9], -96% [100 µM] (active); in assay [10] it was -86% [100 µM] (active); in assay [11] it was -86.8% [100 µM] (active); in assay [12], -97% [100 µM] (active). The growth is -98.7% [100 µM] (active) in assay [13], -98.7% [100 µM] (active) in assay [14], -89.5% [100 µM] (active) in assay [19] and -54.9% [100 µM] (active) in assay [17].
Turning to `O=C(Nc1cccc2[nH]c(C(F)(F)F)nc12)c1ccc(F)cc1`, the growth in assay [1] was 96.9%; in [2], 99.3%; in assay [3], 97.3%; in assay [4], 78.6%; in assay [5] it was 71.7%; in assay [20], 69.5%. Besides, the growth in [7] was 51.6%; in assay [8], 87.8%; in assay [9], 79.7%; in [11] it was 81.8%; in assay [12], 63%; in assay [13], 113%. Besides, the growth in assay [14] is 82.7%; in assay [15], 84%; in [19], 19%; in [16], 51.7%; in assay [17], 65.5%.
